tim10-1 inh – tim10-1 yeast growth inhibition | S. cerevisiae tim10-1 ts strain growth, BacTiter-Glo, 24 h | inhibition, % at 20 µM | hit rate 2.2% among 330,000 | AID 463190;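 active = inhibition of at least 40%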;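 also: mutant grown at 25 °C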
tim23-1 inh – inhibits growth of tim23-1 mutant yeast | AID 463212 | inhibition, % at 20 µM | hit rate 1.3% among 330,000 | S. cerevisiae tim23-1 growth, BacTiter-Glo luminescence, 24 h;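 active = growth inhibition of the mutant yeast at or above 50%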;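 also: temperature-sensitive mutant grown at 25 °C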
TIM10 inh – growth inhibitors of TIM10 yeast strain | S. cerevisiae TIM10 strain growth, BacTiter-Glo luminescence, 24 h | inhibition, % at 10 µM | hit rate 1.4% among 330,000;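 active = inhibition of 40% or more at the single tested concentration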;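 also: wild-type TIM10 isogenic control strain grown at permissive 25 °C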
NALP3 yeast inh – blocks the NALP3 inflammasome reconstituted in yeast. hit rate 0.39% among 330,000. Yeast reconstituted NLRP3/ASC/caspase-1, beta-gal luminescence, 24 h. inhibition, % at 10 µM;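 active = inhibition of 50% or more; inactive = inhibition below 50%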
SKKanGAS inh – inhibitors of SKKanGAS S. pyogenes growth in kanamycin (SK-promoter or general growth effect); BacTiter-Glo, 6 h; inhibition, % at 7.5 µM; hit rate 1.3% among 300,000; AID 1662;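 active = mean replicate score, as percent of positive control median, at least 50; inconclusive = mean below 50 but one replicate at or above 50; inactive = mean and every replicate below 50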;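 also: strain carries kanamycin resistance gene driven by streptokinase promoter and grows in 40 µg/ml kanamycin; loss of luminescence reflects streptokinase promoter inhibition or plain growth inhibition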
tim10-1 conf – tim10-1 yeast growth inhibition, confirmed | shares compounds with tim10-1 inh | S. cerevisiae tim10-1 ts strain growth, BacTiter-Glo, 24 h | inhibition, % at 20 µM | hit rate 56% among 7,400;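 active = inhibition of yeast growth at or above a set limit in either of two repeat tests at 20 µM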;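 also: tim10-1 mutant grown at permissive 25 °C to find synthetic lethal compounds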
Large screens that a line does not name were inactive (follow-up assays come after a bar, where shown). Most compounds without a hit are left out; they make up all but 4.6% or so of the library.

C=C(C)C1CC=C(C)/C(=N/NC(=O)c2ccc(NC(=O)c3cccc(C)c3)cc2)C1 (configuration not stated)	none
O=C(Nc1ccc(Br)cc1Br)c1cccc2c1C(=O)N(C1CCCCC1)C2	tim10-1 inh 42 | tim10-1 conf inactive
Cc1ccc(C(=O)Nc2ccc(S(=O)(=O)N3CCOCC3)cc2)cc1C	tim10-1 inh 41 | tim10-1 conf inactive
O=C(NCC1CCCN1S(=O)(=O)c1cccs1)c1cccc(F)c1 (configuration not stated)	none
Cc1[nH][nH]c(=O)c1C(c1c(C)[nH][nH]c1=O)c1cn(Cc2cccc3ccccc23)c2ccccc12	tim10-1 inh 48 (no result: SKKanGAS inh) | tim10-1 conf 33
CCCCCCO	none (no result: SKKanGAS inh)
COC(=O)[C@H](CC(C)C)NC(=O)Cn1cnc2c(SC)nc(N)nc21	none (no result: SKKanGAS inh)
CCC(C(=O)Nc1nc(C)c(C(=O)OC)s1)c1ccccc1 (configuration not stated)	tim10-1 inh 43 | tim10-1 conf 36
CC(C)(C)c1cc(=O)[nH]c(SCc2ccccc2)n1	tim10-1 inh 41 (no result: SKKanGAS inh) | tim10-1 conf inactive
COc1ccc(C(=O)Cn2nc(CNc3ccc(Br)cc3)[n+]3c2CCCCC3)cc1	none
OCCN1CCN(CC/C=C2/c3ccccc3Sc3ccc(C(F)(F)F)cc32)CC1	tim10-1 inh 51 | tim10-1 conf inactive
COc1cccc(NC(=O)c2ccco2)c1	none
CC(=O)Nc1ccc(S(=O)(=O)NCCC(=O)NCCCc2ccccc2)cc1	none (no result: SKKanGAS inh)
CC1(C)Cc2c(sc(NC(=O)C(=O)N3CCCC3)c2C#N)CO1	tim10-1 inh 41 | tim10-1 conf inactive
Cc1cc(C)nc(N2CCN(C(=O)CCC(=O)Nc3nnc(C(C)C)s3)CC2)n1	none
COc1ccccc1-c1sc2cc3c(cc2c1C#CC1(O)CCCCC1)OCO3	none (no result: SKKanGAS inh)
Cc1cnc(C(=O)OCC(=O)N(Cc2ccccc2)C(C)(C)C)cn1	none (no result: SKKanGAS inh)
N/C(=N\OC(=O)CC(c1ccccc1)c1ccccc1)c1cccnc1	tim10-1 inh 47.1 | tim10-1 conf 61.4
O=C1c2ccccc2OCOc2ccccc21	none
Cc1cc(C)c(S(=O)(=O)NC2CC(C)(C)NC(C)(C)C2)cc1Br	none
COCC1CCN(C(=O)c2cc(COc3ccc4c(c3)CCCC4)on2)C1 (configuration not stated)	tim10-1 inh 40 | tim10-1 conf inactive
COc1cc(C(=O)NCc2nnc(SCC(=O)NCCc3ccccc3)o2)cc(OC)c1OC	none
CCOC(=O)C1=C(COC(=O)COc2ccc(C#N)cc2)NC(=O)NC1C (configuration not stated)	none
N/C(=N\OC(=O)Cc1ccc(-c2ccccc2)cc1)c1cccnc1	tim10-1 inh 47.0 | tim10-1 conf 39.0
O=C1NC(=O)/C(=C\c2ccccc2Oc2ccc(F)c(F)c2)S1	tim10-1 inh 44.9 | tim10-1 conf 32.4
CCOc1cc(N2CCOCC2)c(OCC)cc1NC(=O)CSc1ncccc1C(=O)O	none (no result: SKKanGAS inh)
COC(=O)c1ccc(OCC(O)CN2CCN(C(=O)c3ccco3)CC2)c(OC)c1 (configuration not stated)	none
COCCn1c(=S)[nH]c2cc(C(=O)N3CC(C)CC(C)C3)ccc2c1=O (configuration not stated)	tim10-1 inh 41 | tim10-1 conf inactive
N#C/C(=C\c1cn[nH]c1-c1ccc(Cl)cc1)C(=O)NCc1ccccc1	tim10-1 inh 43 | tim10-1 conf 46
Cc1ccc(/C(N)=N/OC(=O)C(C)c2ccc([N+](=O)[O-])cc2)cc1 (configuration not stated)	tim10-1 inh 46 | tim10-1 conf 51
COC(=O)c1nn(-c2ccc(OC)cc2)c(=O)cc1O	none
CC(Sc1nnc(-c2ccco2)n1C)C(=O)N1C(C)CCCC1C (configuration not stated)	none
c1ccc2c(c1)OCC(c1csc3ncnc(N4CCCCC4)c13)O2 (configuration not stated)	tim10-1 inh 41 | tim10-1 conf inactive

Screens: PubChem, several laboratories
